Our source for the inhibition values is ChEMBL document CHEMBL1961873, “Compounds: GSK PKIS; Assays: Nanosyn kinase panel” (2012).

For assay [1], the target named is T1, Inhibitor of nuclear factor kappa-B kinase subunit epsilon (Homo sapiens) (UniProt Q14164).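 Note: reported values are averaged percent inhibition figures against human IKKε.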
T1 sequence (whole entry): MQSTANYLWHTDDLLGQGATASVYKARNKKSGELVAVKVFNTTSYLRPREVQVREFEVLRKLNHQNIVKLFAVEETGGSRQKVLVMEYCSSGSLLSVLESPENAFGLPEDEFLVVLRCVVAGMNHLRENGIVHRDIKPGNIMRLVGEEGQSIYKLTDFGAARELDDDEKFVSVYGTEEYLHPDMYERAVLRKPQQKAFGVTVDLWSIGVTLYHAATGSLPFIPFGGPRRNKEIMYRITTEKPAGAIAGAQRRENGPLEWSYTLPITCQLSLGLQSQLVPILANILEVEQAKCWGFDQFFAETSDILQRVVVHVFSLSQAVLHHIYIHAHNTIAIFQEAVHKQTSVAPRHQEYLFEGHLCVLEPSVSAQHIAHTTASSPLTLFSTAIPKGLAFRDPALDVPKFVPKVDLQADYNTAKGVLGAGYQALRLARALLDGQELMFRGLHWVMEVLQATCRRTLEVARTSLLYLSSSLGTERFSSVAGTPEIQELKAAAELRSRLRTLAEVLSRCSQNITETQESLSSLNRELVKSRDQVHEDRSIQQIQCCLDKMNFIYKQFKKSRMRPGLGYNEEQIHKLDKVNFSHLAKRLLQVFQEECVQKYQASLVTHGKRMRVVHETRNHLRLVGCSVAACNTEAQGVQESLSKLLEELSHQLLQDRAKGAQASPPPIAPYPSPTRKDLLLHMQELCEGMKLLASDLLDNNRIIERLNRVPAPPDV
The following applies: at 1 µM.

The target in assay [2] is T2, Serine/threonine-protein kinase Nek1 (Homo sapiens) (UniProt Q96PY6).
T2 sequence (whole entry): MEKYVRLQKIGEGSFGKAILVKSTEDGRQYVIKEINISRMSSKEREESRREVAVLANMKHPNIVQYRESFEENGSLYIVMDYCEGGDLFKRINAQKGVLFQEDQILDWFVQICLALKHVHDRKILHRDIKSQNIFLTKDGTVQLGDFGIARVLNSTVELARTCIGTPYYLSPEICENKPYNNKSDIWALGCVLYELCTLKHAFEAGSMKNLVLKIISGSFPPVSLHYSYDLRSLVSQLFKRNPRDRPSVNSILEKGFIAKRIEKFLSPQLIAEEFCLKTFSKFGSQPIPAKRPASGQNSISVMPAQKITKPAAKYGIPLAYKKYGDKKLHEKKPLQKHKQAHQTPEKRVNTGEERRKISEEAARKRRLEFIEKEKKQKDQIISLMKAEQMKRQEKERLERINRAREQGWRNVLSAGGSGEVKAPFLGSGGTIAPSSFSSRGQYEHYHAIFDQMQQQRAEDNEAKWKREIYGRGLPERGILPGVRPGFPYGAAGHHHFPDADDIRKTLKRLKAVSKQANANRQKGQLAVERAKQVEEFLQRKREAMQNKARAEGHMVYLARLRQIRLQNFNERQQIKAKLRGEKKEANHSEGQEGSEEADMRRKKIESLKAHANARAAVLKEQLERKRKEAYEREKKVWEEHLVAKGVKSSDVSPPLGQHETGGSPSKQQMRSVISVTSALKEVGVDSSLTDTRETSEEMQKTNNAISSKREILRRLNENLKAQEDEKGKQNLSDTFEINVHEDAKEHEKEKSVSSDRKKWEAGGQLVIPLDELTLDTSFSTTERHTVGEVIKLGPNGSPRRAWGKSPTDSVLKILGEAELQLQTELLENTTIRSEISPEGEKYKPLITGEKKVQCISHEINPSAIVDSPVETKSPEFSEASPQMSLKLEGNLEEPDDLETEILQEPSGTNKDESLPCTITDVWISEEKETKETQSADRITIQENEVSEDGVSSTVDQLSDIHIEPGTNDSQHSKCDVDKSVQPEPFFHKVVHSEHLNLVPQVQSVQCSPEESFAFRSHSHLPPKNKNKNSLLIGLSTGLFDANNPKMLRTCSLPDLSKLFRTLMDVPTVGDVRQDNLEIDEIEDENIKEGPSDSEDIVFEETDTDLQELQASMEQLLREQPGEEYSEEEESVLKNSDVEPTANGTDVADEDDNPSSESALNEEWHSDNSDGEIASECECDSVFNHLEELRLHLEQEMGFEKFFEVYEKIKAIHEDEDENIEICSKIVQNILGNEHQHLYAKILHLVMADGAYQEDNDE
The following applies: at 0.1 µM.

Assay [3] concerns the target T2, Serine/threonine-protein kinase Nek1 (Homo sapiens). The following applies: at 1 µM.
For assay [4], the target named is T3, Serine/threonine-protein kinase Nek2 (Homo sapiens) (UniProt P51955).
T3 sequence (whole entry): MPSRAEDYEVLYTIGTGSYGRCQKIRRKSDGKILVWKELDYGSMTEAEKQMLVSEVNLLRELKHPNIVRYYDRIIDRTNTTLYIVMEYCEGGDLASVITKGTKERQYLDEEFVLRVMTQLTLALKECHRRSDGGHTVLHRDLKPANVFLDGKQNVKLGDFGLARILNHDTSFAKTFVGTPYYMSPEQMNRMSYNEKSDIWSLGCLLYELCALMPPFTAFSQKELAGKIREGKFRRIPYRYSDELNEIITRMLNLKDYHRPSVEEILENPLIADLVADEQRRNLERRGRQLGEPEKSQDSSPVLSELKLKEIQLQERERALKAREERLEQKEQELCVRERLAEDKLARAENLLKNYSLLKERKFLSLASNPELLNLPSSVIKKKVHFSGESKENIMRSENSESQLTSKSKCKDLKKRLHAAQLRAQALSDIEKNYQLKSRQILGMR
The following applies: at 0.1 µM.

Assay [5] addresses T3, Serine/threonine-protein kinase Nek2 (Homo sapiens). The following applies: at 1 µM.
For assay [6], the target named is Serine/threonine-protein kinase Nek6 (Homo sapiens) (UniProt Q9HC98). The following applies: at 0.1 µM.
For assay [7] the target is unchanged. The following applies: at 1 µM.
Assay [8] has as its target Serine/threonine-protein kinase Nek7 (Homo sapiens) (UniProt Q8TDX7). The following applies: at 0.1 µM.
Assay [9] shares this target. The following applies: at 1 µM.
In assay [10] the target is T4, Serine/threonine-protein kinase Nek9 (Homo sapiens) (UniProt Q8TD19).
T4 sequence (whole entry): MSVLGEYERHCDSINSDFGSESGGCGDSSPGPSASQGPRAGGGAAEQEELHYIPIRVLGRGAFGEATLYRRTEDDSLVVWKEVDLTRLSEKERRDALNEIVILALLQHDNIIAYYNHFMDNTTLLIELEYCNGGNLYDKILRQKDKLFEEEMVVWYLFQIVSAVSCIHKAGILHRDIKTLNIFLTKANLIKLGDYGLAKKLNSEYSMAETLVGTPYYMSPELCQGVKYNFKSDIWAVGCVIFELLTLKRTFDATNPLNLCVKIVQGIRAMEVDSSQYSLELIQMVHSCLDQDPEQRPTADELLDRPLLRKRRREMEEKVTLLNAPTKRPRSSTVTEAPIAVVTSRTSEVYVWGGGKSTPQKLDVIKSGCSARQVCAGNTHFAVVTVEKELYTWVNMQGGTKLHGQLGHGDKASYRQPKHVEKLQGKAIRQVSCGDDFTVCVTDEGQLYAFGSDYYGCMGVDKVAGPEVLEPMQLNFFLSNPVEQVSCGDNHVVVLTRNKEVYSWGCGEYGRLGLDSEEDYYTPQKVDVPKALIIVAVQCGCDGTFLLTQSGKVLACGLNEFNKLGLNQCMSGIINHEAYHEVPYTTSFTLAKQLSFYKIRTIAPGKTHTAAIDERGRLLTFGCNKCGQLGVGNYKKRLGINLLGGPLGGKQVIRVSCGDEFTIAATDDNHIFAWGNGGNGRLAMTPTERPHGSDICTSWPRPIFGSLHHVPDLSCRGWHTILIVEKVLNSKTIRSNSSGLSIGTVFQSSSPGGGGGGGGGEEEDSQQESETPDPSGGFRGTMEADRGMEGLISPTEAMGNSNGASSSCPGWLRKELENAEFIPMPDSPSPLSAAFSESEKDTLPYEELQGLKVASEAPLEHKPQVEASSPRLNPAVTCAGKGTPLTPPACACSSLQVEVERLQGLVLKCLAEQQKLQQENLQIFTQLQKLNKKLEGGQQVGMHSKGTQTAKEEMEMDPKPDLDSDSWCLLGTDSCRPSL
The following applies: at 0.1 µM.

For assay [11], the target named is T4, Serine/threonine-protein kinase Nek9 (Homo sapiens). The following applies: at 1 µM.
Assay [12] has as its target Serine/threonine-protein kinase PLK1 (Homo sapiens) (UniProt P53350). The following applies: at 0.1 µM.
Assay [13] has the same target. The following applies: at 1 µM.
Assay [14] addresses T5, Dual specificity protein kinase TTK (Homo sapiens) (UniProt P33981).
T5 sequence (whole entry): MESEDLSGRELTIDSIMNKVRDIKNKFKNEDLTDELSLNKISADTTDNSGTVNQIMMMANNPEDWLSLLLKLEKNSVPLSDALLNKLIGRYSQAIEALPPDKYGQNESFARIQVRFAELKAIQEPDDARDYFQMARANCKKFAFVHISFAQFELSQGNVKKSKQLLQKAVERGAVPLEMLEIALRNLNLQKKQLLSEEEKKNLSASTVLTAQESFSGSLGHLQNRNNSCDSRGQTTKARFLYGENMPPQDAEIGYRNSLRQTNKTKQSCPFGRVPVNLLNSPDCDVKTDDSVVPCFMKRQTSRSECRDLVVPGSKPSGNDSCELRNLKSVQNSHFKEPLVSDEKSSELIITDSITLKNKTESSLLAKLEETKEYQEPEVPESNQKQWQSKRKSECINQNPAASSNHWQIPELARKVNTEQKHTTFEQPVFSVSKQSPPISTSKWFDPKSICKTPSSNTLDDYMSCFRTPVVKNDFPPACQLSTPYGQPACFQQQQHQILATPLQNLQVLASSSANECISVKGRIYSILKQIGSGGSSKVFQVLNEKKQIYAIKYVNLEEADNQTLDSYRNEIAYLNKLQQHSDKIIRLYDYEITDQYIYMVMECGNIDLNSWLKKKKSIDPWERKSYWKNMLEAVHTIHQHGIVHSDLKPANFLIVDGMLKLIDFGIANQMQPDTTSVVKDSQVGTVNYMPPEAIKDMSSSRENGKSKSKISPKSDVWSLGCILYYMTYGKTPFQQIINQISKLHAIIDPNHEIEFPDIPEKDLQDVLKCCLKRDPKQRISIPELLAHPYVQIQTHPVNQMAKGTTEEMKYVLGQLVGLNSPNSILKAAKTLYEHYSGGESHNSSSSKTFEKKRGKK
The following applies: at 0.1 µM.

Assay [15] deals with T6, Receptor-type tyrosine-protein kinase FLT3 (Homo sapiens), P36888 [D835Y].
T6 sequence (whole entry): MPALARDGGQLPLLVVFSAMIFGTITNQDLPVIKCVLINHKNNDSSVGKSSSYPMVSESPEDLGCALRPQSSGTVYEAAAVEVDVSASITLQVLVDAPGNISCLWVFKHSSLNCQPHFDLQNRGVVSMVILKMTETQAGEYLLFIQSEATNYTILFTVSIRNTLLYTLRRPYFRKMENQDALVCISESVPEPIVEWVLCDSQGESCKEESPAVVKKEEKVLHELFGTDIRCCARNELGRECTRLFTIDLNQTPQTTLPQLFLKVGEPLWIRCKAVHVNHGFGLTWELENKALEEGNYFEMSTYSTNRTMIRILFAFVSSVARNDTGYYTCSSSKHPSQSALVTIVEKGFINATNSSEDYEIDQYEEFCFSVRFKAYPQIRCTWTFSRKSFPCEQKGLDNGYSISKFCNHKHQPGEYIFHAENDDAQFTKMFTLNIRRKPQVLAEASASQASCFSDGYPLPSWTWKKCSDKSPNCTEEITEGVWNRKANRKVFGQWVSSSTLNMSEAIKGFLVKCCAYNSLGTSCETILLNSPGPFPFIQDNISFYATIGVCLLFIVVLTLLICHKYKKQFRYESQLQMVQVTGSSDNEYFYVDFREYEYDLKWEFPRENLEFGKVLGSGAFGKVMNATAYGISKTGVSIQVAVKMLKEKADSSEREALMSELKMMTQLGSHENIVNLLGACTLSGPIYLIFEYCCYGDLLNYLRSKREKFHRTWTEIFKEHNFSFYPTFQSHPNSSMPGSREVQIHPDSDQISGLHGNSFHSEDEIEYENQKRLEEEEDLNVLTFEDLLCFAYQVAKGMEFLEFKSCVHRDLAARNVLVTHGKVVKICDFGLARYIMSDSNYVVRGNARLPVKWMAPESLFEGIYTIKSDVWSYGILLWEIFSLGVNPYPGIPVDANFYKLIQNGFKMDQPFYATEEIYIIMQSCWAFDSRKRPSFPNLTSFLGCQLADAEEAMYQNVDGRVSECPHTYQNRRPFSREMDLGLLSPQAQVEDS
The following applies: at 1 µM.

Assay [16] concerns the target Vascular endothelial growth factor receptor 3 (Homo sapiens) (UniProt P35916). The following applies: at 0.1 µM.
The target is the same in assay [17]. The following applies: at 1 µM.
The target of assay [18] is Macrophage colony-stimulating factor 1 receptor (Homo sapiens) (UniProt P07333). The following applies: at 0.1 µM.
For assay [19] the target is unchanged. The following applies: at 1 µM.
In assay [20] the target is Tyrosine-protein kinase Fyn (Homo sapiens) (UniProt P06241). The following applies: at 0.1 µM.
Tyrosine-protein kinase Fyn (Homo sapiens), sequence (P06241 2-537 limits assumed): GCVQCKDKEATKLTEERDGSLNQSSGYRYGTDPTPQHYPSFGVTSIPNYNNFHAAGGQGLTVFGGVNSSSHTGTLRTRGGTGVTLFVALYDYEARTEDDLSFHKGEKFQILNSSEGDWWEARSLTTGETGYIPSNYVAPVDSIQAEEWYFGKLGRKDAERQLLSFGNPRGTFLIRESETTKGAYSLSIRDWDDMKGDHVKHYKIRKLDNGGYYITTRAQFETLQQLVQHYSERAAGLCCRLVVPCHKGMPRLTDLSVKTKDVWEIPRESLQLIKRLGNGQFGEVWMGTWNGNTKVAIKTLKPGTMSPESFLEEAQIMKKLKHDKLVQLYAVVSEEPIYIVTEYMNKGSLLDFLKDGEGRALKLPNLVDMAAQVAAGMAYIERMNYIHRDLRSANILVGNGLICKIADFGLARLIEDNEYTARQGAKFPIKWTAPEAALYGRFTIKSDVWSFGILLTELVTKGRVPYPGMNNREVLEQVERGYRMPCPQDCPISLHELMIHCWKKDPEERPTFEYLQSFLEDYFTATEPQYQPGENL

Serine/threonine-protein kinase Nek7 (Homo sapiens), sequence (Q8TDX7 whole entry, looked up): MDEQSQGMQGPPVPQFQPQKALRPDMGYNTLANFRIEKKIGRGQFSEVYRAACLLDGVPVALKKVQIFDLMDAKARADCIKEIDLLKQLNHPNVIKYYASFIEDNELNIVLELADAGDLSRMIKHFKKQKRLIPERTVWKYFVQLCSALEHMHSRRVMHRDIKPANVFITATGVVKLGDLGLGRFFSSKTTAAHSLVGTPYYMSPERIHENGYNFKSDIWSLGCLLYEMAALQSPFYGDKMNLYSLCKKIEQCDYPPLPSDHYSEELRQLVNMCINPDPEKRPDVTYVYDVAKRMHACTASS
Serine/threonine-protein kinase Nek6 (Homo sapiens), sequence (Q9HC98 whole entry): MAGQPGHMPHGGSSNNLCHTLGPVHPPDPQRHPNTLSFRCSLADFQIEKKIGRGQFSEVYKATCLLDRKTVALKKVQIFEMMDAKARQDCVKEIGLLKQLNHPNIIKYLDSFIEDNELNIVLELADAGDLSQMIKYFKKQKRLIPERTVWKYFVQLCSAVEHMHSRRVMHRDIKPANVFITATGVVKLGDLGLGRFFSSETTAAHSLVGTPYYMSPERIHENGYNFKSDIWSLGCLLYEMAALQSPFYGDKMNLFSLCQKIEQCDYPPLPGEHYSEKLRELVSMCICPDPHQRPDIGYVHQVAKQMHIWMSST
Vascular endothelial growth factor receptor 3 (Homo sapiens), sequence (P35916 whole entry): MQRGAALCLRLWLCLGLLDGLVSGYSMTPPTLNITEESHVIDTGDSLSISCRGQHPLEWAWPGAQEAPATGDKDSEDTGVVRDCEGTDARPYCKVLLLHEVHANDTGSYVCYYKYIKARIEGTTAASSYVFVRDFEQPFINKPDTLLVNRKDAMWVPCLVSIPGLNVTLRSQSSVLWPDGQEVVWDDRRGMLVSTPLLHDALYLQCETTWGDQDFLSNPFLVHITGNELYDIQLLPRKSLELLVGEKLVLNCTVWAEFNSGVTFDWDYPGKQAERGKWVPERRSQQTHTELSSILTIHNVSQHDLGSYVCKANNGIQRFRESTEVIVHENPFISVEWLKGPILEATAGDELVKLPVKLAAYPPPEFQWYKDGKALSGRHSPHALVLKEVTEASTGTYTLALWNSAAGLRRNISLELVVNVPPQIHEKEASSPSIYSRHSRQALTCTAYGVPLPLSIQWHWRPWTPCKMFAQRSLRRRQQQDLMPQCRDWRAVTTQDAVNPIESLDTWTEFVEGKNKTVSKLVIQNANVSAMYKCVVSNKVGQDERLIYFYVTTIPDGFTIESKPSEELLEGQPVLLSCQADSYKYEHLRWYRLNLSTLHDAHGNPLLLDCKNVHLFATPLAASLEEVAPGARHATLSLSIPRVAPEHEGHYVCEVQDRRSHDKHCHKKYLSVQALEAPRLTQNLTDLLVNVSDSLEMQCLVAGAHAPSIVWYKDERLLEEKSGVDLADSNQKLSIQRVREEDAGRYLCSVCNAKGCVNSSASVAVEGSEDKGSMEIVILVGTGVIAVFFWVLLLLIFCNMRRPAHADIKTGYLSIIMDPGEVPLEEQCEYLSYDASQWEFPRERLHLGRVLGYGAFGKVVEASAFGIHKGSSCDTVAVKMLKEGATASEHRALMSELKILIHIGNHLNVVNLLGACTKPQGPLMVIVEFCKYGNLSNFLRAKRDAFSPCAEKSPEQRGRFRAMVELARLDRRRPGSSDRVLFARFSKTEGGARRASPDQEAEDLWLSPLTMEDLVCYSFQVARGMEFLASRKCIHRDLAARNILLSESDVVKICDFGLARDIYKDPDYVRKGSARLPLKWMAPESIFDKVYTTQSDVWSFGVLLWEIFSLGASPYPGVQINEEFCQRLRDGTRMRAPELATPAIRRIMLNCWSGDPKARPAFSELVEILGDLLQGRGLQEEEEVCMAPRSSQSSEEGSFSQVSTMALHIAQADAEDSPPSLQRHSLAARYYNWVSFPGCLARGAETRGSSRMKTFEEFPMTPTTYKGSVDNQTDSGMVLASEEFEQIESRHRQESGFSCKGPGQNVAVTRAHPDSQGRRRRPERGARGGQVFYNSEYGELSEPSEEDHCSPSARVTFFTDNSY
Serine/threonine-protein kinase PLK1 (Homo sapiens), sequence (P53350 whole entry): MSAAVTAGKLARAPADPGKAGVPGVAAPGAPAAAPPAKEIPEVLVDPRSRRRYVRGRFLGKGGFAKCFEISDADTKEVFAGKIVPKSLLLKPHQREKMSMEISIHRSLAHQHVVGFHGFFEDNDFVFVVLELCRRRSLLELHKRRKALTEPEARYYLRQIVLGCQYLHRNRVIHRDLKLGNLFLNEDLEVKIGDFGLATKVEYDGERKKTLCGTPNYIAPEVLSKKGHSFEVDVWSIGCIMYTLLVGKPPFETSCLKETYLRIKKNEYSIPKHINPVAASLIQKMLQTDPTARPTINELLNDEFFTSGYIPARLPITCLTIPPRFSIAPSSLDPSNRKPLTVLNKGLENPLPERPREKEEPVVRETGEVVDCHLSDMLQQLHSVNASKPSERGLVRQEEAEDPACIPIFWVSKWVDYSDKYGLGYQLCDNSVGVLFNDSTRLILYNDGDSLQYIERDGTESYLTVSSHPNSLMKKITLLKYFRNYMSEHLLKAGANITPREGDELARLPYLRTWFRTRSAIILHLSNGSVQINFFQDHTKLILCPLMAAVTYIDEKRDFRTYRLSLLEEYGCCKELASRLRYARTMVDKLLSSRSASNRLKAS
Macrophage colony-stimulating factor 1 receptor (Homo sapiens), sequence (P07333 whole entry): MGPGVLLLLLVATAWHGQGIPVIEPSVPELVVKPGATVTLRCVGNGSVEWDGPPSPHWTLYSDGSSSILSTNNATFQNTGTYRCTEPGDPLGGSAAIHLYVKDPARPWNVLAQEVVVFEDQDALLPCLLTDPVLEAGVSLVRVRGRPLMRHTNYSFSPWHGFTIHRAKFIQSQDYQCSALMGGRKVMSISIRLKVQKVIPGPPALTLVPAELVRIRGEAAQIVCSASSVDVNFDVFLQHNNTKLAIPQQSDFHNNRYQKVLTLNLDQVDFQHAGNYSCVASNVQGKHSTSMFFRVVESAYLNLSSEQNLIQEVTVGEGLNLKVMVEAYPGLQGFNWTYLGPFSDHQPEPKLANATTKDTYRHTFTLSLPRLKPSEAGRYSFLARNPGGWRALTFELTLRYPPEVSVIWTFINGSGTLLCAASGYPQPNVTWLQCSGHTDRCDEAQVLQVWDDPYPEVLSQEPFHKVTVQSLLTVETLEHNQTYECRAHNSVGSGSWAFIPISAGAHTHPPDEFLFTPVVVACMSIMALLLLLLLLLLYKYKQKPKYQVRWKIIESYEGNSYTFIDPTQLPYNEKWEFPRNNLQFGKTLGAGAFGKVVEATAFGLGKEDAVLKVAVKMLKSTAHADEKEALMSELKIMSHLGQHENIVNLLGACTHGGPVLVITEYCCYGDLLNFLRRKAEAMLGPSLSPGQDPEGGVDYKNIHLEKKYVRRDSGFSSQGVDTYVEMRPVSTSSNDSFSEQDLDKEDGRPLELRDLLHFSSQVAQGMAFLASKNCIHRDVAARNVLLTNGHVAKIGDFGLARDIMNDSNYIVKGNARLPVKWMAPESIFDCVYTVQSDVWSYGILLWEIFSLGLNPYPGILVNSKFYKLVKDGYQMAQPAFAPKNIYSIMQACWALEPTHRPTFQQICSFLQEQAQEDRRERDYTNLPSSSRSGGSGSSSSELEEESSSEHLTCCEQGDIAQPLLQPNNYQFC

Take `CS(=O)(=O)CCNCc1ccc(-c2ccc3ncnc(Nc4ccc(OCc5cccc(C(F)(F)F)c5)cc4)c3c2)o1`: the inhibition in [1] was 4.77%; in [2], 3.08%; in [3], 8.21%; in assay [4], 7.25%; in assay [5] it was 6.57%; in [6], 0.78%. In addition, the inhibition in [7] is 4.95%; in assay [8] it was 2.96%; in assay [9] it was 7.52%; in [10], 4.02%; in assay [11], 2.96%; in assay [12], 5.06%. For the same compound, the inhibition in assay [13] was 6.5%; in assay [14], 7.15%; in assay [15], 1.14%; in [16], 8.65%; in assay [17], 15.4%; in assay [18], 3.92%. Further, the inhibition in assay [19] is 9.05%; in assay [20], 2.75%.
Regarding `CC1(C)CC(n2cnc(-c3ccc(F)cc3)c2-c2ccnc(N)n2)CC(C)(C)N1`, the inhibition in assay [1] was determined as 0.72%; in assay [2], 0.9%; in assay [3], 0.83%; in [4], 1.02%; in [5] it was 2.07%; in assay [6], 1.95%. The inhibition in [7] was found to be 0.37%; in assay [8], 3.74%; in assay [9], 1.39%; in [10] it was 5.35%; in assay [11] it was 2.47%; in assay [12], 2.09%. The inhibition in assay [13] is 0.76%; in assay [14] it was -0.55%; in [15], 0.24%; in assay [16] it was 3.06%; in assay [17], 2.77%; in [18], 1.31%. The inhibition in [19] amounted to 0.54%; in assay [20], 1.49%.

What is called inhibition is the drop in the measured response relative to a control, in per cent.
